Compound activity: PubChem BioAssay, National Center for Advancing Translational Sciences (NCATS)
Sfp inh = blocks B. subtilis Sfp PPTase activity; Biochemical Sfp PPTase activity, qHTS; AID 1490; actives 3.5% (n = 310,000); Potency, µM, actives largely listed as inhibitors; Q9F4F7;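 note: the enzyme is Sfp with the accession as filed and its product quenches rhodamine fluorescence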
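Compounds were incubated with enzyme (final 15 nM) for 15 min at room temperature before substrate addition started the reaction. Fluorescence at 525 nm excitation, 598 nm emission was recorded immediately and after 30 minutes.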
HP1b binding inh = blocks HP1-beta chromodomain binding to methylated histone tails | actives 0.56% (n = 390,000) | Potency, µM (highest dose often 114 µM), usual class: inhibitors | P83916 | AlphaScreen HP1-beta / biotin-H3K9me3 peptide binding; note: nearly all actives have a fitted effect of over 70% in size
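AlphaScreen: HP1-beta (50 nM) preformed 30 min with biotin-H3(1-18)K9me3 peptide (50 nM) in PBS pH 7.4, 0.01% Tween-20. Compound added for 30 min at RT, then streptavidin donor/nickel chelate acceptor beads (10 ug/mL) for 30 min.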
BAZ2B block = blocks human BAZ2B. AlphaScreen BAZ2B-H3K14Ac peptide displacement. Potency, µM (titrated, usually from 114 µM), actives largely listed as inhibitors. actives 4.4% (n = 360,000); note: nearly all actives have a fitted effect of over 60% in size
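BAZ2B 50 nM plus b-H3(5-23)K14Ac 50 nM, PBS pH 7.4/0.01% Tween-20, 30 min RT; compound added (max 110 uM), 30 min RT; streptavidin donor/Ni-chelate acceptor beads 10 ug/mL final, 20 min dark; AlphaScreen read.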
JMJD2A Tudor = JMJD2A Tudor domain (human) inhibition; O75164; AlphaScreen JMJD2A-Tudor / H3K4me3 peptide binding; Potency, µM (top dose mostly 114 µM), usual class: inhibitors; actives 4.4% (n = 390,000); AID 504339; note: nearly all actives have a fitted effect of over 50% in size
Target sequence (O75164 whole entry, looked up, the tested form may be a part): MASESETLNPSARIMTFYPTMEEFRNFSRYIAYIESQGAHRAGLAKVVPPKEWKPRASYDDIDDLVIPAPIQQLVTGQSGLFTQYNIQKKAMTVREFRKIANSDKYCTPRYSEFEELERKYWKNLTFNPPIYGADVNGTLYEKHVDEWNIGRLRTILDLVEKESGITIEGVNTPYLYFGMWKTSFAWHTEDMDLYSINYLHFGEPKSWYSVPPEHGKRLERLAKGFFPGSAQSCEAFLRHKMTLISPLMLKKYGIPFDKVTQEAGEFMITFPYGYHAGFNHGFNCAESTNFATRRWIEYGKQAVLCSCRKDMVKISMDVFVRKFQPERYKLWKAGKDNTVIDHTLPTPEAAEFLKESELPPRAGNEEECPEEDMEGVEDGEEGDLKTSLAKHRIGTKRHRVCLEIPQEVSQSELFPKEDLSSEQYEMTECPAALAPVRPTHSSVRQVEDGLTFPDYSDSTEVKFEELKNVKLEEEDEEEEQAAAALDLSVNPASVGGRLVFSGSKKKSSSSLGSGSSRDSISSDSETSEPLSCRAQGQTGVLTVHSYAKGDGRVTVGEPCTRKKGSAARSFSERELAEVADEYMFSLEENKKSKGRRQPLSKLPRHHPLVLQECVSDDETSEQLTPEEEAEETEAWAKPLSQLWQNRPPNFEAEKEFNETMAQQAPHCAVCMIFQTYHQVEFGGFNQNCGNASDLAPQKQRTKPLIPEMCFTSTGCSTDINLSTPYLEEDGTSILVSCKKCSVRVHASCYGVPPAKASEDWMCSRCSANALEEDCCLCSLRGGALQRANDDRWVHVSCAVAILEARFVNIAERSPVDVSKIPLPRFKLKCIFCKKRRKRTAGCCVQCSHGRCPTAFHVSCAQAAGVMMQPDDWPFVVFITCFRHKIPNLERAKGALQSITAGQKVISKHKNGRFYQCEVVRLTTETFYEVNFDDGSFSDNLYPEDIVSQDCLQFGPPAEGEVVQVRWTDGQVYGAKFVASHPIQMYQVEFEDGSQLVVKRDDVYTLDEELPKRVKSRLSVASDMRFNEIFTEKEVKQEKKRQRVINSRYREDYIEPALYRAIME
G9a block = G9a (human) methyltransferase inhibition | Potency, µM (highest dose often 102 µM), usual class: inhibitors | actives 8.8% (n = 350,000) | AID 504332 | Q96KQ7 | G9a H3K9 monomethylation, AlphaScreen, 2 h; note: nearly all actives have a fitted effect of over 75% in size
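Enzyme 20 nM + cpd, 15 min RT; add b-H3K9 pep 500 nM / SAM 20 uM; 2 h RT; anti-H3K9me1 Ab 0.5 ug/mL + SA donor / anti-rabbit acceptor beads 20 ug/mL each, 10 min; AlphaScreen read.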
Of the large screens only hits and unclear results are named; the others gave an inactive call; ! = not confirmed by another sample. This is a sample that favours compounds with a hit; in the whole collection about 12% have one here. Calls come from the whole dose curve; as a rule, active = well fitted curve in the direction sought with a large enough effect; inconclusive = small, poorly fitted or top-dose-only effect, or another doubt; inactive = no such curve, though single readings can be large; an effect the other way counts as inactive or inconclusive.

Cc1coc2c1c(C)cc1oc(=O)cc(C)c12	none (no result: Sfp inh)
Cc1ccc(NS(=O)(=O)c2cc3c(cc2N2CCC2)NC(=O)CC3)cc1C	none (no result: Sfp inh, HP1b binding inh, BAZ2B block, G9a block)
Nc1c2c(nc3sc4c(c13)CCCC4)CCCCCC2	none
CCN(CC)CCN(C(=O)c1ccco1)c1nc2ccc(F)cc2s1	none (no result: Sfp inh)
Cc1cc(=O)[nH]c(N/N=C/c2ccc(Cl)c([N+](=O)[O-])c2)n1	none (no result: G9a block)
C/C(=N/NS(=O)(=O)c1ccc(C)cc1C)c1c[nH]c2ccccc12	G9a block inconclusive
Cc1ccccc1OCC(=O)Nc1ccc(N2CCOCC2)cc1N1CCOCC1	G9a block 10µM (no result: Sfp inh)
O=C(CSc1nnc(NC2CCCCC2)s1)NN1C(=O)NC2(CCCCC2)C1=O	JMJD2A Tudor inconclusive, G9a block 44.7µM
COc1cc(/C=C(\C#N)C(=O)Nc2cccc(C(=O)O)c2)ccc1OCc1ccc(F)cc1	G9a block inconclusive
O=C(COC(=O)c1cc([N+](=O)[O-])ccc1N1CCOCC1)Nc1c(Cl)cccc1C(F)(F)F	none
COc1ccc(OCC(=O)N/N=C(\C)c2ccc(OC)cc2)cc1	none
COC(=O)c1ccc(NC(=O)Nc2ccc3c(c2)nc(C)n3C)cc1	none
CSc1ccc(C(=S)N2CCN(C(c3ccccc3)c3ccccc3)CC2)cc1	Sfp inh 35µM, G9a block 10µM
Cc1cccc(C)c1-n1c(C)cc(/C=C2\NC(=O)NC2=O)c1C	BAZ2B block 40µM, JMJD2A Tudor 50µM, G9a block inconclusive
CCN(CC)C(=O)CSc1ncccc1-c1nc2ccccc2[nH]1	G9a block 50µM
CCC(CO)N=CC1=C(O)CC(C)(C)CC1=O (configuration not stated)	G9a block 70.8µM
O=C(COC(=O)C1CCN(c2ccc(C(F)(F)F)cn2)CC1)NCc1ccc(F)cc1	none (no result: Sfp inh)
CCOC(=O)C(Cc1ccc(OC)c([N+](=O)[O-])c1)NC(=O)CCC(=O)Nc1ccc(OC)cc1 (configuration not stated)	none
C#CCOCCOCCOCCNc1nc(N2CCN(C(=O)[C@H](CCC(=O)O)n3cc(CN)nn3)CC2)nc(N2CCN(C(=O)[C@H](CCC(=O)O)n3cc([C@@H](N)[C@H](C)CC)nn3)CC2)n1	JMJD2A Tudor 79.4µM (no result: Sfp inh, BAZ2B block, G9a block)
CCCC1C2C(=O)N(c3ccc(OC)cc3)C(=O)C2ON1c1ccccc1 (configuration not stated)	none
CCCCOc1ccc(NC(=O)CCSc2nccn2C)cc1	BAZ2B block inconclusive, JMJD2A Tudor 3.2µM, G9a block 11µM
Cc1cc(Oc2ccc(Cl)cc2)nc(-c2ccccn2)n1	G9a block 18µM
Cc1cccc(NC(=O)NNC(=O)c2cc3occc3[nH]2)c1C	none (no result: G9a block)
Cc1cnc(CN2CCCC(C(=O)c3ccc4c5c(cccc35)CC4)C2)[nH]1 (configuration not stated)	HP1b binding inh inconclusive, BAZ2B block inconclusive, JMJD2A Tudor 50µM, G9a block inconclusive
CCOC(=O)/C(CCC[N+](C)(CC)CC)=N\O	HP1b binding inh inconclusive, JMJD2A Tudor inconclusive, G9a block 11µM
COc1cccc(/C=N/NC(=O)c2ccc([N+](=O)[O-])cc2Cl)c1O	BAZ2B block inconclusive, G9a block inconclusive
COc1cc(/C=C/CNC[C@H]2O[C@@H](n3ccc(=O)[nH]c3=O)[C@H](O)[C@@H]2O)ccc1O	none (no result: Sfp inh, BAZ2B block, G9a block)
COCCNc1nc(C)nc2c1nc(-c1ccccc1)n2CCCN1CCCCC1C (configuration not stated)	none (no result: HP1b binding inh, BAZ2B block, JMJD2A Tudor, G9a block)
CCC(C)NC(=S)N1CCN(C)CC1 (configuration not stated)	HP1b binding inh inconclusive, JMJD2A Tudor inconclusive, G9a block 40µM
COc1cccc(C2C3=C(N=C4SCC(=O)N42)c2ccccc2CC3)c1OC (configuration not stated)	none
CN1CCN(CC(=O)N2CCn3c4c(c5cc(C6CCCCC6)ccc53)CCCC42)CC1 (configuration not stated)	Sfp inh inconclusive, HP1b binding inh inconclusive, BAZ2B block 35.5µM, JMJD2A Tudor 39.8µM, G9a block inconclusive
CCOc1cc(CNc2ccc3cn[nH]c3c2)ccc1OC	BAZ2B block inconclusive, JMJD2A Tudor inconclusive, G9a block 28µM
CCOC(=O)c1c(N)sc(=S)c2c1CCC2	Sfp inh 31.6µM, HP1b binding inh inconclusive, BAZ2B block 44.7µM, JMJD2A Tudor inconclusive, G9a block inconclusive
CC(=O)N(/N=C1/C(=O)Nc2ccccc21)c1ccccc1	HP1b binding inh inconclusive, JMJD2A Tudor inconclusive, G9a block 14µM
CC1CN=C(N(C(=O)Nc2ccccc2)c2ccc(S(=O)(=O)N3CCOCC3)cc2)S1 (configuration not stated)	G9a block 7.1µM
O=C(Nc1ccccc1)C1CCCCC1	none
C/C(=N\NC(=O)c1cccc(N/N=C(\C)c2ccco2)c1)c1ccco1	JMJD2A Tudor inconclusive, G9a block 35µM
N#Cc1c(-c2ccccc2)cc(-c2ccccc2)[nH]c1=O	none
CSCc1nnc(NC(=O)c2ccc(S(=O)(=O)N(C)C)cc2)o1	Sfp inh inconclusive, JMJD2A Tudor 20µM
Cc1nn(Cc2noc(C(=O)NCc3cccc(F)c3)n2)c(C)c1Br	none (no result: Sfp inh)
COc1ccc(NC(=O)COC(=O)c2cc3c(s2)CCC3)cc1	HP1b binding inh inconclusive, BAZ2B block 79µM, JMJD2A Tudor inconclusive (no result: Sfp inh)
COc1ccc(-c2csc(NC(=O)C3=NN(c4ccccc4)C(=O)CC3)n2)cc1	none
COc1ccc(OC)c(-c2csc(NC(=O)Cc3cc(OC)c(OC)c(OC)c3)n2)c1	none
CC(C)(C)c1cc(C(=O)/C=C/c2ccc(C(=O)O)cc2)cc(C(C)(C)C)c1	none (no result: HP1b binding inh, BAZ2B block, JMJD2A Tudor, G9a block)
CCn1c(CCCCc2n[nH]c(=S)n2CC)n[nH]c1=S	HP1b binding inh inconclusive, JMJD2A Tudor 4.47µM, G9a block 20µM
CCCCCC/C=N/Nc1nnc(Cc2ccc(OC)c(OC)c2)c(=O)[nH]1	BAZ2B block 7.1µM, JMJD2A Tudor 0.89µM
COc1ccc(N2CCN(C(=O)CCCSc3nc4ccccc4[nH]3)CC2)cc1	G9a block 45µM
COc1ccc(NC(=O)CN2CCN(CC(=O)Nc3ccccc3F)CC2)cc1OC	G9a block 45µM!
Oc1ccc(-c2csc(Nc3ccc4c(c3)OCO4)n2)c(O)c1	HP1b binding inh inconclusive, JMJD2A Tudor 56µM (no result: Sfp inh, BAZ2B block, G9a block)
CCOc1cc(N2CCOCC2)c(OCC)cc1NC(=O)c1cc(-c2ccco2)nc2ccccc12	Sfp inh 28.2µM, HP1b binding inh inconclusive, JMJD2A Tudor 50.1µM, G9a block 8.91µM (no result: BAZ2B block)
